According to PubChem BioAssay (NCATS):
Records with an inconclusive call do not appear. Calls of active or inactive are those of the source. Calls come from the whole dose curve; as a rule, active = well fitted inhibition curve with a large enough effect; inconclusive = small, poorly fitted or top-dose-only effect; inactive = flat fitted curve, though single readings scatter. Peptide text beside a SMILES is read from it.

system: CRL-7250; assay: qHTS assay to identify novel small-molecules to repurpose for Merkel cell carcinoma treatment (AID 1296009); conditions: MCC and control cell lines, CellTiter-Glo viability, 72 h; series mostly up to 92 µM; activity change, negative = cytotoxicity: at the top concentration; note: nearly all actives have a fitted effect of over 60% in size
Procedure, shortened: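 Viability readout: ATP luminescence (CellTiter-Glo) after 72 hr drug exposure at 37 degree celsius. Dose-response format was 8 points for NPC and 11 points for MIPE; data normalized to in-plate controls.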

Compound	outcome
CC1=C[C@@H]2[C@H]3[C@@H]4O[C@@](C)(CC[C@H]4O)[C@H]3CC(=O)[C@]23C(=O)N[C@@H](CC(C)C)[C@@H]3[C@@H]1C	inactive
O=C(/C=C/c1ccc(O)c(O)c1)OC[C@H]1O[C@@H](OC2CCCCC2O)[C@H](O)[C@@H](O)[C@@H]1O (stereo partly specified)	inactive [at 17.4 µM]
C/C=C(\C)C(=O)OC1CC2C(CC=C3CC(OC4CC(OC)C(OC5CC(OC)C(OC6CC(OC)C(OC7CC(OC)C(OC8CC(OC)C(OC9OC(CO)C(O)C(O)C9O)C(C)O8)C(C)O7)C(C)O6)C(C)O5)C(C)O4)CCC32C)C2(O)CCC(C(C)=O)C12C (stereo unspecified)	inactive [at 9.27 µM]
CC(=O)OC1CC(=O)C2(C)C3CC4=C(OC(C)CC4=O)OC3(C)CCC2C1(C)C (stereo unspecified)	inactive [at 17.4 µM]
O=C(Cn1c2ccccc2c2nc3n(c(=O)c21)CCS3)N1CCCC1	inactive
C/C(=C\CCC1(C)C2CCC(C2)C1(C)O)C(=O)O (stereo unspecified)	inactive
COc1cc(/C=C/C(=O)O)ccc1O[C@@H]1O[C@H](CO)[C@@H](O)[C@H](O)[C@H]1O[C@@H]1OC[C@](O)(CO)[C@H]1O	inactive [at 17.4 µM]
Cc1ccc(-c2c(-c3nn(C)c4ncnc(N5CCC(N6CCCCC6)C5)c34)cnn2C)cc1 (stereo unspecified)	inactive
COC1C2=C(COC2=O)C2(C)CCCC(C)(CO)C2C1OC(=O)c1ccccc1 (stereo unspecified)	inactive [at 17.4 µM]
CC(c1ncncc1F)C(O)(Cn1cncn1)c1ccc(F)cc1F (stereo unspecified)	inactive
COc1cc(C2CC(=O)Nc3c2cc(Br)c2ccccc32)cc(OC)c1OC (stereo unspecified)	inactive
C=C[C@@](C)(CCC=C(C)C)O[C@@H]1O[C@H](CO[C@@H]2OC[C@H](O)[C@H](O)[C@H]2O)[C@@H](O)[C@H](O)[C@H]1O	inactive [at 17.4 µM]
COc1cc(CC(COC2OC(CO)C(O)C(O)C2O)c2cc(/C=C/CO)cc(OC)c2O)ccc1O (stereo unspecified)	inactive [at 17.4 µM]
CC(C/C=C/C(C)(C)O)C1CCC(C)(O)C(O)C1 (stereo unspecified)	inactive
CC(C)(O)C1=CCC23COC(C2)C(O)(C(=O)O)CCC13 (stereo unspecified)	inactive
COC(=O)c1[nH]c(=O)c2ccccc2c1-c1ccc[nH]1	inactive

Compound	outcome
COc1cc(C)c(C(=O)OC2C(C)OC(OC3CCC(C)C4C3C=C(C)C3/C(C)=C\CC/C(C)=C/C5(C)C=C(C(=O)O)C(C)CC56OC(=O)/C(=C(\O)C34C)C6=O)C(O)C2O)c(OC)c1 (stereo unspecified)	inactive [at 9.27 µM]
NCCOCCOCCNC(=O)Cc1ccc(Nc2nc(NCc3ccc(F)cc3)nc(NCC3CCCCC3)n2)cc1	inactive
CCc1nnc(NS(=O)(=O)c2ccc(NC(=S)NC(=O)/C=C/c3ccc(F)cc3)cc2)s1	inactive
COc1cc(C[C@H]2COC(=O)[C@@H]2Cc2ccc(O)c(OC)c2)ccc1O	inactive
CC(=O)OCC1(O)CCC2C(COC3OC(CO)C(O)C(O)C3OC(=O)/C=C/c3ccc(O)cc3)=COC(OC(=O)CC(C)C)C21 (stereo unspecified)	inactive [at 17.4 µM]
C[C@@H](O)[C@H](N)C(=O)N1CCC[C@H]1C(=O)N1CCC[C@H]1C(=O)N[C@H](C(N)=O)[C@@H](C)O (H-TPPT-NH2)	inactive [at 9.27 µM]
Cc1cc(Cn2cnc3c2CC(C(=O)O)N(C(=O)C(c2ccccc2)c2ccccc2)C3)ccc1N(C)C (stereo unspecified)	inactive
CC(C)(O)C1CCC2(C)C3C(O)C4C(C13)C42CO (stereo unspecified)	inactive
O=C(NCC1(N2CCN(c3ccccc3)CC2)CCOCC1)c1cccnc1Sc1ccccc1	inactive
C=C1CC[C@@]2(OC1)O[C@H]1CC3[C@@H]4CC=C5C[C@@H](O)C[C@@H](O[C@@H]6OC[C@H](O)[C@H](O)[C@H]6O[C@@H]6O[C@@H](C)[C@H](O)[C@@H](O)[C@H]6O)[C@]5(C)C4CC[C@]3(C)[C@H]1[C@@H]2C (stereo partly specified)	inactive [at 17.4 µM]
CC(=O)O[C@]1(C(C)=O)CC[C@H]2[C@@H]3CCC4=CC(=O)CCC4=C3[C@@H](c3ccc(N(C)C)cc3)C[C@@]21C	inactive
CC(=O)NC(C(=O)OC1CCC(C)(C)C2CC=C3C(=O)OCC3C12C)C(C)C (stereo unspecified)	inactive
COc1ccc(/C=C/C(=O)O[C@H]2[C@@H]3C=CO[C@@H](O[C@@H]4O[C@H](CO)[C@@H](O)[C@H](O)[C@H]4O)[C@@H]3[C@@]3(CO)O[C@@H]23)cc1O	inactive [at 17.4 µM]
C=C(C(=O)OC)[C@]12O[C@@](C)(CC[C@@]3(O)/C(=C\C)C(=O)O[C@]3(C)C[C@@H]1OC(=O)C(CO)CN1CCCC1C(=O)O)CC2=O (stereo partly specified)	inactive [at 17.4 µM]
CC(CC12CCCN1C(=O)C1CCCN1C2=O)OC(N)=O (stereo unspecified)	inactive
